Among all 5,500 compounds or so, about 2,000 (36%) were called active. Inconclusive results (about 18%) are left out. No stated cut-off is given here; in the data, active means normalized growth mostly below about 0.91 (no sharp cut-off); inconclusive means no clear call, values can overlap the other calls; inactive means mostly above about 0.92. The list shows a part of the results.
Experiment: chemical genetic growth profiling, strain panel (AID 1159580);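 further: tested at 20 µM; growth read once vehicle control cultures reached saturation at 30 °C; 1 = growth at the plate median or of vehicle wells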
Details: growth OD
[1] = S. cerevisiae deletion strains, locus YBR229C, strain ROT2, stronger effect = lower value
[2] = S. cerevisiae deletion strains, locus YCL061C, strain MRC1, stronger effect = lower value
[3] = S. cerevisiae deletion strains, locus YDL101C, strain DUN1, stronger effect = lower value
[4] = S. cerevisiae deletion strains, locus YDL134C, strain PPH21, stronger effect = lower value
[5] = S. cerevisiae deletion strains, locus YDR150W, strain NUM1, stronger effect = lower value
[6] = S. cerevisiae deletion strains, locus YEL061C, strain CIN8, stronger effect = lower value
[7] = S. cerevisiae deletion strains, locus YGR078C, strain PAC10, stronger effect = lower value
[8] = S. cerevisiae deletion strains, locus YHR030C, strain SLT2, stronger effect = lower value
[9] = S. cerevisiae deletion strains, locus YHR087W, strain rtc3, stronger effect = lower value
[10] = S. cerevisiae deletion strains, locus YJR043C, strain POL32, stronger effect = lower value
[11] = S. cerevisiae deletion strains, locus YJR075W, strain HOC1, stronger effect = lower value
[12] = S. cerevisiae deletion strains, locus YLR039C, strain RIC1, stronger effect = lower value
[13] = S. cerevisiae deletion strains, locus YLR058C, strain SHM2 (second series), stronger effect = lower value
[14] = S. cerevisiae deletion strains, locus YLR085C, strain ARP6, stronger effect = lower value
[15] = S. cerevisiae deletion strains, locus YLR262C, strain YPT6, stronger effect = lower value
[16] = S. cerevisiae deletion strains, locus YML094W, strain GIM5, stronger effect = lower value
[17] = S. cerevisiae deletion strains, locus YMR219W, strain ESC1, stronger effect = lower value
[18] = S. cerevisiae deletion strains, locus YMR263W, strain SAP30, stronger effect = lower value
[19] = S. cerevisiae deletion strains, locus YNL153C, strain GIM3, stronger effect = lower value
[20] = S. cerevisiae deletion strains, locus YNL298W, strain CLA4 (second series), stronger effect = lower value
[21] = S. cerevisiae deletion strains, locus YNL322C, strain KRE1, stronger effect = lower value
[22] = S. cerevisiae deletion strains, locus YNR030W, strain Alg12, stronger effect = lower value
[23] = S. cerevisiae deletion strains, locus YPL055C, strain LGE1, stronger effect = lower value
[24] = S. cerevisiae deletion strains, locus YPL241C, strain CIN2, stronger effect = lower value
[25] = S. cerevisiae deletion strains, locus YPR135W, strain CTF4, stronger effect = lower value

Measured: normalized growth

Cc1cc(Br)c(OCC(=O)NN)c2c1CCC2
active: [12] 0.608 | [15] 0.584
inactive: S. cerevisiae deletion strains, locus YAL013W, strain DEP1, stronger effect = lower value 1 | [1] 1 | [2] 1.01 | [3] 0.995 | [4] 1 | [5] 1.05 | [6] 0.985 | [7] 0.999 | [8] 0.856 | [9] 0.993 | [10] 0.998 | [11] 0.989 | S. cerevisiae deletion strains, locus YKL190W, strain CNB1, stronger effect = lower value 0.989 | [13] 0.999 | [14] 0.947 | [16] 0.975 | [17] 1 | [18] 0.961 | [19] 1.02 | [20] 0.979 | [21] 0.994 | [22] 0.997 | [23] 0.915 | [24] 1.02 | [25] 0.906

Cc1ccc(OCC(=O)NN)c2c1CCC2
inactive: [1] 1 | [2] 0.994 | [3] 1.03 | [4] 1.01 | [5] 1.01 | [6] 1.01 | [7] 0.989 | [8] 0.985 | [9] 1.04 | [10] 0.99 | [11] 0.989 | [12] 0.867 | [13] 1.01 | [14] 1.01 | [15] 0.913 | [16] 1.01 | [17] 0.991 | [18] 1.01 | S. cerevisiae deletion strains, locus YMR307W, strain GAS1, stronger effect = lower value 0.963 | [19] 1 | [20] 0.989 | [21] 0.997 | [22] 1.01 | S. cerevisiae deletion strains, locus YOL006C, strain TOP1, stronger effect = lower value 1.01 | [23] 1.01 | [24] 1.01 | [25] 0.982 | S. cerevisiae strains, strain wild type, stronger effect = lower value 1.01

— PubChem BioAssay AID1159580 (chemical genetic matrix, 2015)
